Among all 320,000 compounds or so, about 2,100 (0.66%) were called active. Not shown: some 53% with an inconclusive outcome. The sample holds actives, similar compounds and a random draw of the others, so the mix is not that of the screen. Calls come from the whole dose curve; as a rule, active = well fitted inhibition curve with a large enough effect in the signal ratio, with a control signal flat (not every such curve was filed as active); inconclusive = small, poorly fitted or top-dose-only effect, or effect the other way, or a change in a side signal; inactive = flat fitted curve, though single readings scatter; the % refers to the signal ratio.
Experiment: qHTS Assay for Lipid Storage Modulators in Drosophila S3 Cells;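 for cell number change: cells counted by Cell Tracker Red CMTPX staining in the red channel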
Settings: BODIPY lipid droplet fluorescence, 18-24 h, cells fed with added oleic acid; cell number change: measured here: cell count max response; series mostly up to 46.1 µM
How it was run: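 Drosophila S3 cells got compounds at several concentrations plus oleic acid (400 uM solution). Laser-scanning cytometry with 488 nm excitation read lipid droplets at 500-530 nm and cells at 575-640 nm. Percent activity was relative to 20 uM Triacsin C.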
Potency is the fitted concentration of half-maximal effect.

| Structure (SMILES) | Potency | cell number change [%] |
| --- | --- | --- |
| COc1ccc2c(c1)CCc1c(C(=O)NCc3ccc(Cl)cc3)noc1-2 | inactive | 3.58 |
| CCN(CC)c1ccc(C(=O)OCC(=O)Nc2cc3oc4ccccc4c3cc2OC)cc1 | inactive | -0.812 |
| O=C(OCc1ccc(Cl)cc1)c1cnccn1 | 7.31 µM (active) | 23.8 |
| CC(/C=N/NC(=O)c1nnn(-c2nonc2N)c1CN(C)C)=C\c1ccco1 | inactive | -0.367 |
| COc1cccc(/C=C2\SC(=O)N(CC(=O)NC3CCS(=O)(=O)C3)C2=O)c1 (stereo not given) | inactive | 0.472 |
| COc1ccc(CCNC(=O)CC2Nc3cc(C)c(C)cc3NC2=O)cc1OC (stereo not given) | inactive | 21.5 |
| CC(=O)Nc1ccccc1NC(=O)C/C(C)=N/NC(=O)C1CCCCC1 | inactive | -3.17 |
| CCOC(=O)[C@H]1[C@H]2COc3ccc(OC)cc3[C@@H]2N2C(=O)c3cc(F)c(F)cc3NC(=O)[C@@]12C | inactive | 10.2 |
| Oc1ccccc1Oc1ncc(Br)c(Cl)n1 | inactive | 10.9 |
| COc1ccc(C)cc1N(CC(N)=O)S(=O)(=O)c1ccc(C)cc1 | inactive | -13.9 |
| CCOCCCNC(=S)N(Cc1ccccc1)Cc1nc2ccccc2c(=O)[nH]1 | 0.92 µM (active) | 5.59 |
| COc1ccc(CCNC(=O)c2cc3c(=O)n4ccccc4nc3n(CCCN3CCOCC3)c2=N)cc1OC | inactive | 3.54 |
| Cc1cccc(C(=O)NCCC(=O)NCc2ccccc2Cl)c1 | 1.84 µM (active) | -17.5 |
| CCOC(=O)CNC(=O)CSc1nc(Cc2ccccc2)nc2ccccc12 | 7.31 µM (active) | -15.2 |
| Cc1nc(C)c(C(=O)OCC(=O)NCCc2ccc(S(N)(=O)=O)cc2)s1 | inactive | 5.35 |
| O=C(CSc1ncnc2c1nnn2Cc1ccc(F)cc1)NC1CCCCC1 | 20.6 µM (active) | -16.3 |
| CCOc1cc(-c2sc(Nc3ccccc3)n[n+]2-c2ccc(F)cc2)ccc1OC | inactive | 8.68 |
| CCOc1ccc(C(=O)OCC(=O)N2CCCC2)cc1OCC | inactive | -21 |
| CCCN(CC(=O)Nc1ccccc1C)C(=O)c1ccc(COc2ccccc2)cc1 | inactive | – |
| O=C(CN1C(=O)NC2(CCCCC2)C1=O)Nc1cccc(S(=O)(=O)N2CCOCC2)c1 | inactive | -0.223 |
| COc1ccc(Cl)cc1NC(=O)COC(=O)c1c(-c2ccccc2)noc1C | inactive | -24.6 |
| COc1ccc(NC2CCCN(C(=O)COc3ccc(C)cc3)C2)cc1 (stereo not given) | 2.06 µM (active) | -19.8 |
| O=C(CN(C(=O)CCC(=O)Nc1nccs1)c1ccccc1F)NCCc1ccccc1 | inactive | 18.7 |

| Structure (SMILES) | Potency | cell number change [%] |
| --- | --- | --- |
| CCC(=O)Nc1cccc(NC(=O)c2cccc([N+](=O)[O-])c2)c1 | inactive | 5.3 |
| COC(=O)c1ccccc1CSc1nsc(C)c1C#N | 9.2 µM (active) | 26.2 |
| COc1cccc(/C=C2/C(=O)NN(c3ccc(F)cc3)C2=O)c1 | inactive | 8.15 |
| COc1ccc(S(=O)(=O)N(CC(=O)NCc2ccco2)c2ccccc2)cc1 | inactive | – |
| O=C(Nc1ccc(Cl)c(Cl)c1)OCCNC(=O)c1ccncc1 | inactive | 19.3 |
| O=C(O)CC(C(=O)Nc1ccc(Cl)c(Cl)c1)C1CCCO1 (stereo not given) | 20.6 µM (active) | 12.1 |
| Cc1ccc(NC(=O)CCN2C(=O)C3C4CCC(C4)C3C2=O)cc1[N+](=O)[O-] (stereo not given) | inactive | -0.215 |
| CC(C)(C)C(=O)C1=C(O)C(=O)N(Cc2ccccc2)C1c1ccccc1F (stereo not given) | inactive | 0.73 |
| CCOc1cc(C(c2c(C)[nH][nH]c2=O)c2c(C)[nH][nH]c2=O)ccc1OS(=O)(=O)c1ccccc1 | 29.1 µM (active) | -2.58 |
| O=C(Nc1cccc(O)c1)c1ccc(NC(=O)C2CCCO2)cc1 (stereo not given) | inactive | -1.32 |
| Cc1ccc(Cc2nc(-c3cccnc3)no2)cc1 | inactive | -9.21 |
| CCOCCc1nnc(NC(=O)CCS(=O)(=O)c2ccccc2)s1 | inactive | -12 |
| Cc1ccc2nc3sc(-c4nnc(-c5ccccc5[N+](=O)[O-])o4)c(N)c3cc2c1 | inactive | – |
| COc1cc2c(cc1OC)C(c1ccc([N+](=O)[O-])cc1)NC(=O)C2 (stereo not given) | 6.51 µM (active) | -4.67 |
| C=CCOc1ccc2ccccc2c1CNn1cn[nH]c1=S | inactive | 10.6 |
| O=C(CCc1nnc2n(CCc3ccccc3)c(=O)c3ccccc3n12)NCCCN1CCCCC1 | inactive | -8.94 |
| O=C(NCc1ccccc1)C1CCCN1C(=O)Nc1ccccc1[N+](=O)[O-] (stereo not given) | 0.731 µM (active) | 14.7 |
| COC(=O)C1=C(C)N(C)C(=O)NC1c1ccc(C)cc1 (stereo not given) | inactive | -10.6 |
| CCCn1c(NC(=O)c2ccc([N+](=O)[O-])o2)nc2ccccc21 | 6.51 µM (active) | -9.34 |
| CCN(CC)S(=O)(=O)c1ccc(S(=O)(=O)N2CCCC2)cc1 | inactive | 4.33 |
| O=C(/C=C/c1cccc([N+](=O)[O-])c1)NCCN1C(=O)S/C(=C\c2ccc(F)cc2)C1=O | inactive | 13.9 |
| Cc1nc2c(C(=O)N3CCOCC3)cnn2c(C)c1Cc1ccc(Cl)cc1 | inactive | -21.6 |
| COc1ccc(Cl)cc1C(=O)NNC(=O)c1cccnc1 | inactive | – |

| Structure (SMILES) | Potency | cell number change [%] |
| --- | --- | --- |
| CCc1cc2c(=O)c(-c3nc4ccccc4n3C)c(C)oc2c(CN2CCOCC2)c1O | inactive | – |
| N#C/C(=C/c1cccc([N+](=O)[O-])c1)C(=O)Nc1ccccc1O | inactive | 0.725 |
| CC(C)(C)c1ccc(C(=O)Nc2cccc3ncccc23)cc1 | 14.6 µM (active) | – |
| CN(Cc1c(F)cccc1Cl)C(=O)c1ccc2ccccc2n1 | inactive | 19.7 |
| CCc1c(C)sc(NC(=S)NC(C)C2CCCO2)c1C(=O)OC (stereo not given) | inactive | 8 |
| O=C(CNc1cccc2ccccc12)N/N=C/c1ccc([N+](=O)[O-])o1 | 16.4 µM (active) | -25.8 |
| N#Cc1ccc(OCC(=O)N/N=C/C2CC=CCC2)cc1 (stereo not given) | inactive | 18.8 |
| CCc1nc2ccccc2n1CCC(=O)O | inactive | -14.7 |
| COc1ccc(C(CC(=O)O)NS(=O)(=O)c2ccc(C)cc2)cc1OC (stereo not given) | inactive | -5.13 |
| CCc1ccc(C(=O)COC(=O)CNC(=O)COc2ccccc2)cc1 | inactive | -0.597 |
| Cc1ccc(S(=O)(=O)CC2CSc3nc(N)cc(=O)n32)cc1 (stereo not given) | inactive | 2.18 |
| Cc1ccc(-c2nc(C)sc2CC(=O)Nc2cccc(C)c2C)cc1 | inactive | 6.08 |
| CCOC(=O)[C@H]1[C@H]2COc3ccccc3[C@@H]2N2C(=O)c3cc(OC)ccc3NC(=O)[C@@]12C | inactive | -11.2 |
| COCCCNC(=S)N(Cc1ccccc1)Cc1ccccc1 | inactive | -0.836 |
| CCOCCOc1cccc(C(=O)NC(C)c2ccc3ccccc3c2)c1 (stereo not given) | 13 µM (active) | -6.8 |
| O=C(Nc1cccc(-c2cccc(Cl)c2)c1)C1CCN(CC2CCOC2)CC1 (stereo not given) | inactive | 26.5 |
| CCc1nn(CCCC(=O)N2CCC(C)CC2)c(=O)c2cc3occc3n12 | 4.11 µM (active) | – |
| COc1ccc(NC(=O)CCNS(=O)(=O)c2cc(Br)cnc2N)c(OC)c1 | inactive | – |
| CC1(c2ccccc2Cl)NC(=O)N(CC(=O)NCCC2=CCCCC2)C1=O (stereo not given) | inactive | – |
| CC(C)(C)c1nc(CN2CCOCC2)cc(CN2CCOCC2)c1O | inactive | 19.4 |
| O=C(Cc1ccc(F)cc1)Nc1c(C(=O)N2CCN(c3ncccn3)CC2)oc2ccccc12 | inactive | 26.3 |
| CCOC(=O)C(=O)C1=C(N2CCOCC2)/C(=C\c2cccc([N+](=O)[O-])c2)CC1 | inactive | -9.52 |
| O=C(O)CCC(=O)Nc1ccc(/C=C/C(=O)C2CC2)cc1 | inactive | 0.554 |

| Structure (SMILES) | Potency | cell number change [%] |
| --- | --- | --- |
| COc1ccc(/C=N/NC(=O)CCN2CCCCC2c2cccnc2)cc1Cn1cc([N+](=O)[O-])cn1 (stereo not given) | inactive | -16.7 |
| O=C(Nc1cccc2ccccc12)c1cccc(F)c1 | inactive | -3.54 |
| Cc1ccc(CN2C(=O)/C(=C3\SC(N4CCOCC4)=NC3=O)c3cc(Br)ccc32)cc1 | inactive | 15.8 |
| COc1ccccc1C(=O)Nc1sc2c(c1C(N)=O)CCCC2 | inactive | -22.3 |
| CCCCS(=O)(=O)N1CCC(C(=O)NCC2CCCO2)CC1 (stereo not given) | inactive | 5.96 |
| COc1ccc(S(=O)(=O)Oc2ccc(C(=S)N3CCOCC3)cc2OC)cc1 | inactive | -13.8 |
| CN(C)CC(C)(C)CNS(=O)(=O)c1ccc(Cl)cc1 | inactive | 27.8 |
| COc1ccc(C)cc1NC(=O)CSc1nc2scc(C)c2c(=O)[nH]1 | inactive | 10.8 |
| O=C(Nc1ccc(F)cc1)N1CCCN(c2ccc(C(F)(F)F)cn2)CC1 | inactive | -1.28 |
| O=C(NC(NC(=S)Nc1c(Cl)cccc1Cl)C(Cl)(Cl)Cl)c1cccc([N+](=O)[O-])c1 (stereo not given) | 3.66 µM (active) | 18.3 |
| Cc1ccc(-n2nc(C)c3c(C)c(CCC(=O)O)c(C)nc32)cc1C | inactive | 9.26 |
| N#CC[C@H](Cc1ccccc1)N1CC[C@@H](NC(=O)OCc2ccccc2)CCC1=O | inactive | 8.98 |
| COc1ccc2c(c1OC)C(=O)NC(C)=C(C(=O)OC(C)(C)C)C2O (stereo not given) | 14.6 µM (active) | 0.147 |
| CSc1sc(C(=O)OC(C)C)c2c1C(=O)CC(C)(C)C2 | inactive | -5.28 |
| C=CCn1c(COc2cc(C)ccc2C(C)C)nnc1SCC(=O)c1c(N)n(C)c(=O)n(C)c1=O | inactive | 25.2 |
| O=C(O)c1ccc(N2N=C(c3ccccc3)CC2c2ccccc2)cc1 (stereo not given) | inactive | -6.08 |
| COc1cc(C(=O)Nc2ccccc2C(=O)NCc2cccnc2)cc(OC)c1OC | inactive | -22.9 |
| CCCCC(=O)NC(c1ccc(C(C)C)cc1)c1ccc2cccnc2c1O (stereo not given) | 18.4 µM (active) | -28.4 |
| COCCCNc1nnc(Cc2ccccc2)c2ccccc12 | inactive | -6.27 |
| COc1cccc(CNC(=O)C2CCN(S(=O)(=O)N3CCC4(CC3)OCCO4)CC2)c1 | inactive | 8.33 |
| COc1ccc(NCc2nnc(SCC(=O)Nc3ccc(OC)cc3OC)o2)cc1 | inactive | 8.92 |
| Cc1cc(C)cc(OCCCCCNCCO)c1 | inactive | -17.6 |
| O=C(Nc1cccc(S(=O)(=O)N2CCCC2)c1)c1cccc(S(=O)(=O)N2CCOCC2)c1 | 1.84 µM (active) | -9.73 |
